Source: PubChem BioAssay AID485290 (National Center for Advancing Translational Sciences (NCATS), 2010)
Hit rate of the full screen: of about 350,000 compounds, about 990 (0.28%) were called active. Roughly 2% stayed inconclusive and do not appear here. The sample holds actives, similar compounds and a random draw of the others, so the mix is not that of the screen. Values without a mark were called inactive. Calls follow the shape of the dose curve; as a rule, active = well fitted inhibition curve with a large enough effect; inconclusive = small, poorly fitted or top-dose-only effect; inactive = no such curve, though single readings can be large or run the other way.

These molecules were tested against Tyrosyl-DNA phosphodiesterase 1 (Homo sapiens) (UniProt Q9NUW8) (assay: qHTS Assay for Inhibitors of Tyrosyl-DNA Phosphodiesterase (TDP1)). Details: recombinant TDP1, AlphaScreen DNA substrate cleavage; series mostly up to 130 µM; activity change, negative = inhibition: at the top concentration.
Procedure, shortened: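 E. coli-derived human Tdp1, 1 nM final. Cpd preinc 15 min RT; substrate 15 nM final, 5 min RT; AS bead mix 10 ug/ml final, 10 min RT. Signal loss = tyrosine-FITC cleavage. No-enzyme wells = max signal.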
% is scaled to controls: 0 for no effect and ±100 for the full control effect; potency is read from the fitted curve at half-maximal effect.
Also: nearly all actives have a fitted effect of over 40% in size.

Sequence of Tyrosyl-DNA phosphodiesterase 1 (Homo sapiens) (Q9NUW8 whole entry, looked up): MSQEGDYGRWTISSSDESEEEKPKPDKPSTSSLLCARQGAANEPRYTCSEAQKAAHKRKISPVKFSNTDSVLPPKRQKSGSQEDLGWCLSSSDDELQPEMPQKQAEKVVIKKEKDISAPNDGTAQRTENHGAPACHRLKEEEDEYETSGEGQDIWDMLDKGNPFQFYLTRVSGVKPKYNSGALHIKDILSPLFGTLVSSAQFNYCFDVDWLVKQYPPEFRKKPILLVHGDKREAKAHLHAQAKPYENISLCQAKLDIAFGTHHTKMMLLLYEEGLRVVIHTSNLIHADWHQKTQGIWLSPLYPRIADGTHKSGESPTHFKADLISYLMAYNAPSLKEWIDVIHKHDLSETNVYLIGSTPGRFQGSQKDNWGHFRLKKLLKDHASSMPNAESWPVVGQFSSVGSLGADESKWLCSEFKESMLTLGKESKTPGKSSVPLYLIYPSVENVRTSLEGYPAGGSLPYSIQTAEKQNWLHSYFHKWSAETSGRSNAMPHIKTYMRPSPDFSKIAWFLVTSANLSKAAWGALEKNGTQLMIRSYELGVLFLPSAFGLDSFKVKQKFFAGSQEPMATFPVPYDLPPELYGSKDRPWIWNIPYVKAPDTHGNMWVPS

Structure (SMILES) | activity change, negative = inhibition [%] | Potency
N#Cc1nc(Nc2cccc(Cl)c2)nc(NC2CCCC2)n1 | -2.17 | 
CCN1CCN(C(c2ccc(C)cc2)c2c(O)cc(C)n(Cc3ccco3)c2=O)CC1 (stereo unspecified) | 5.41 | 
C=CCCN(Cc1ccccc1)S(=O)(=O)c1ccccc1Br |  | 39.8 µM (active)
Oc1ccc(Br)cc1C1C=C(c2ccc3c(c2)OCO3)NC(c2ccc(Cl)cc2)N1 (stereo unspecified) | 2.78 | 
CC(C)c1ccc(NC(=O)C2CCN(c3nc(-c4ccc(C(C)C)cc4)no3)CC2)cc1 | 8.11 | 
Oc1c(C(c2ccc(F)cc2)N2CCN(Cc3ccccc3)CC2)sc2nc(-c3ccco3)nn12 (stereo unspecified) | 2.6 | 
COC(=O)c1ccccc1S(=O)(=O)Nc1ccc(OC)cc1 | 4.45 | 
Cc1nn(-c2ccc(N3CCCCC3)nn2)c(C)c1CCC(=O)NCc1ccc(F)cc1 | 0.649 | 
Cc1ccc(-c2nn3c(=O)cc(CN4CCN(C(=O)Nc5cccc(C(F)(F)F)c5)CC4)nc3s2)cc1 | 8.11 | 
COc1ccc(C2Nc3ccccc3C(=O)N2Cc2ccco2)cc1COc1cccc(NC(C)=O)c1 (stereo unspecified) | -0.885 | 
Cc1ccc(OCc2cc(C(=O)N(C)CCc3ccccc3)no2)cc1C |  | 50.1 µM (active)
Cc1cc(CN(C)C(=O)c2cc(COc3ccc(C)c(C)c3)on2)n[nH]1 | 4.51 | 
NC(=O)C1CCN(C(=O)c2cccc(NC(=O)c3nsc4ccccc34)c2)CC1 | 2.7 | 
Cc1ccc(CCC(=O)Nc2ncc(Cc3cc(Cl)ccc3Cl)s2)o1 | 2.56 | 
CCC(=O)Nc1cccc(-c2nc3cc(C)ccc3o2)c1 | 5.69 | 
CC1(C)CCc2cc(S(=O)(=O)N3CCN(c4nc(-c5cccs5)nc5ccccc45)CC3)ccc2O1 | 1.18 | 
CCCC(=O)N1CCN(c2nc3c(OC)ccc(C)c3s2)CC1 | 0 | 
COc1cccc(C(=O)NC2CCN(C#N)CC2)c1 | 1.27 | 
COc1ccc(N2C(=O)CSC23C(=O)N(Cc2cccc(F)c2)c2ccccc23)cc1Cl (stereo unspecified) | 5.63 | 
Cc1cc(NC(=O)CSc2nc(=O)cc(N)n2-c2ccc(F)cc2)no1 |  | 100 µM (active)
O=C(Cc1ccc([N+](=O)[O-])cc1)N/N=C/c1ccco1 | 0 | 
CCCCNc1ccc(-c2nc(-c3ccncc3)no2)cc1[N+](=O)[O-] | 0 | 

Structure (SMILES) | activity change, negative = inhibition [%] | Potency
O=c1[nH]c(=S)[nH]c2[nH]c(=S)[nH]c12 |  | 8.91 µM (active)
Cc1ccc2nc(-c3ccncc3)cc(C(=O)Nc3ccncc3)c2c1 | 4.27 | 
CC(C)NC(=O)C(=O)N/N=C/c1ccco1 | -10.5 | 
CCc1ccc(CNC(=O)CCc2nc(-c3cccs3)no2)cc1 | 1.31 | 
O=C(CCNC(=O)c1ccccc1)NN=Cc1ccc(Br)o1 |  | 14.1 µM (active)
Cc1ccc2nc(-c3ccncc3)cc(C(=O)Nc3ccc4c(c3)OCCO4)c2c1 | -8.22 | 
O=C1CSc2ccc(C(=O)NCc3ccccn3)cc2N1 | 0.216 | 
N#CN1CCC(NC(=O)c2ccc(F)cc2)CC1 | 0.796 | 
Oc1ccc(Cl)cc1C1C=C(c2ccc3c(c2)OCO3)NC(c2c(F)cccc2Cl)N1 (stereo unspecified) | 3.95 | 
C=CC(COCc1ccccc1)N(Cc1ccccc1)S(=O)(=O)c1ccccc1Br (stereo unspecified) | -12.1 | 
CC(=O)c1ccc(S(=O)(=O)N(C)CCCC(=O)N(C)Cc2ccccc2F)cc1 |  | 79.4 µM (active)
Cc1ccc2nc(-c3ccc(O)cc3)c(Nc3ccc4c(c3)OCO4)n2c1 | 6.98 | 
Cc1ccc(C(=O)COC(=O)C(Cc2c[nH]c3ccccc23)NC(=O)c2ccc(Br)cc2)cc1 (stereo unspecified) | 0.948 | 
Cc1ccc(NC(=O)CSc2nc(CSc3ccc(C)cc3)cc(=O)[nH]2)cc1 | 0 | 
C=CCNC(=O)c1ccc2nc(-c3ccco3)c(-c3ccco3)nc2c1 | -9.19 | 
COc1ccc(OC)c(CNC(=O)CCc2nc(-c3cccs3)no2)c1 | 0 | 
Cc1ccc(CCNC(=O)c2ccc(CS(=O)(=O)Cc3cccc(C)c3)o2)cc1 | 5.2 | 
Cc1ccc2nc(-c3ccncc3)cc(C(=O)Nc3ccc(OC(F)F)cc3)c2c1 |  | 50.1 µM (active)
CCOC(=O)c1sc2nc(CSc3ccccc3)[nH]c(=O)c2c1C | 3.49 | 
Cc1ccc(Nc2nc(N)nc(CN3CCN(Cc4ccccc4)CC3)n2)cc1Cl | 6.79 | 
CC1CC(C)CN(c2oc(-c3ccc(OCc4ccc(Cl)cc4)cc3)nc2C#N)C1 (stereo unspecified) | 5.48 | 
CN(CCOc1ccccc1)C(=O)c1cc(COc2c(F)cccc2F)on1 | -0.184 | 

Structure (SMILES) | activity change, negative = inhibition [%] | Potency
Cc1ccccc1NC(=O)CSc1nc2ccc(Nc3nc(N4CCOCC4)nc(N4CCOCC4)n3)cc2s1 | 2.22 | 
Cn1c(COc2ccccc2C(C)(C)C)nc2ccccc21 | 0 | 
O=C1CCc2cc(S(=O)(=O)Nc3cccc(Oc4ccccc4)c3)ccc2N1 | 2.51 | 
O=S1(=O)N=C(Oc2cccc(Br)c2)c2ccccc21 | 1.26 | 
COc1ccc(C2Nc3ccccc3C(=O)N2Cc2ccc(Cl)cc2)cc1COc1ccc(NC(C)=O)cc1 (stereo unspecified) | -0.0444 | 
COc1cc(F)c(S(=O)(=O)N2CCCN(S(=O)(=O)c3ccc(N)cc3)CC2)c(F)c1 | 2.59 | 
O=C(CSc1nc2ccccc2c(=O)[nH]1)Nc1nc(-c2ccc(Br)cc2)cs1 |  | 12.6 µM (active)
O=C(COC(=O)c1cccs1)NCc1cccs1 | -0.673 | 
CC(=O)c1sc2nc(SCC(=O)N3CCCCC3)[nH]c(=O)c2c1C | -13 | 
C=CCCN(C(Cc1ccccc1)C(=O)OC)S(=O)(=O)c1cc(Br)ccc1Br (stereo unspecified) | -9.71 | 
CN(C)Cc1cn(-c2ccccc2)nc1-c1ccccc1 | 0.719 | 
COc1ccc(NC(=O)CSc2nc(NS(=O)(=O)c3ccc(C)cc3)cc(=O)[nH]2)cc1 |  | 20 µM (active)
Cc1cccc(N2CCN(S(=O)(=O)c3ccc(-c4cc(C)no4)s3)CC2C)c1 (stereo unspecified) |  | inactive
CCCCNC(=O)Cn1c(SCc2cccc(Cl)c2)nc2ccncc21 | 0.301 | 
CCN1CCN(c2cc(C)c3cc(NC(=O)c4cc(Cl)ccc4OC)ccc3n2)CC1 | 5.88 | 
Cc1ccc(-c2nc3ccccn3c2Nc2ccc(F)cc2)o1 | 4.27 | 
COc1ccc(NC(=O)CSc2nc3ccccc3[nH]2)cc1 | 1.95 | 
Cc1ccc(Cc2cnc(N)s2)o1 |  | 20 µM (active)
Cc1cc(C)c2oc(-c3cccc(NC(=O)c4cccc(F)c4)c3C)nc2c1 | 5.81 | 
OCCNc1ncnc2oc(-c3ccco3)c(-c3ccco3)c12 | 0.0157 | 
Cc1ccccc1Nc1nc(-c2cccnc2)cs1 |  | 100 µM (active)
Cc1ccc(Cl)cc1NC(=O)C(C)n1nnc2sc(-c3ccccc3)cc2c1=O (stereo unspecified) | 2.33 | 
